Laboratory results as given in PubChem BioAssay AID1159580 (chemical genetic matrix, 2015).
Values joined by “and” are separate entries in the source; they are usually repeats but may differ in a detail not shown here. Identical values can stand only once. Hit rate of the full screen: of about 5,500 compounds, about 2,000 (36%) were called active. Not shown: some 18% with an inconclusive outcome. No stated cut-off is given here; in the data, active means normalized growth mostly below about 0.91 (no sharp cut-off); inconclusive means no clear call, values can overlap the other calls; inactive means mostly above about 0.92. The list shows a part of the results.

Experiment: chemical genetic growth profiling, strain panel (AID 1159580);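 further: tested at 20 µM; growth read once vehicle control cultures reached saturation at 30 °C; 1 = growth at the plate median or of vehicle wells; lower values mean less growth of the strain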
Settings: S. cerevisiae deletion strains, growth OD

Measured: normalized growth

CN(C)CCC(c1ccc(Br)cc1)c1ccccn1 (centres undefined)
inactive: locus YAL013W, strain DEP1, hits give low values 0.982 and 1 | locus YAL021C, strain ccr4, hits give low values 0.958 | locus YAL026C, strain drs2, hits give low values 0.996 | locus YAL030W, strain snc1, hits give low values 0.975 | locus YAL040C, strain CLN3, hits give low values 1.11 | locus YBL061C, strain skt5, hits give low values 0.991 | locus YBR009C, strain hhf1, hits give low values 0.999 | locus YBR021W, strain FUR4, hits give low values 0.975 | locus YBR023C, strain chs3, hits give low values 0.993 | locus YBR171W, strain sec66, hits give low values 0.974 | locus YBR229C, strain ROT2, hits give low values 0.978 | locus YBR231C, strain swc5, hits give low values 0.983 | locus YBR279W, strain paf1, hits give low values 0.976 | locus YCL011C, strain gbp2, hits give low values 0.97 | locus YCL016C, strain dcc1, hits give low values 0.979 | locus YCL029C, strain bik1, hits give low values 0.979 | locus YCL061C, strain MRC1 (second series), hits give low values 1 | locus YCL069W, strain vba3, hits give low values 0.985 | locus YCR088W, strain abp1, hits give low values 0.983 | locus YDL005C, strain med2, hits give low values 0.975 | locus YDL035C, strain GPR1, hits give low values 0.991 | locus YDL040C, strain nat1, hits give low values 0.967 | locus YDL074C, strain BRE1, hits give low values 0.952 | locus YDL101C, strain DUN1, hits give low values 0.984 | locus YDL134C, strain PPH21, hits give low values 0.983 | locus YDL185W, strain tfp1, hits give low values 0.998 | locus YDL192W, strain arf1, hits give low values 0.997 | locus YDR001C, strain nth1, hits give low values 0.974 | locus YDR069C, strain doa4, hits give low values 0.929 | locus YDR101C, strain arx1, hits give low values 0.967 | locus YDR137W, strain rgp1, hits give low values 1.01 | locus YDR150W, strain NUM1, hits give low values 0.997 and 1.01 | locus YDR159W, strain sac3, hits give low values 0.962 | locus YDR162C, strain NBP2, hits give low values 0.991 | locus YDR195W, strain ref2 0.96 | locus YDR297W, strain sur2, hits give low values 0.973 | locus YDR318W, strain mcm21, hits give low values 0.985 | locus YDR334W, strain swr1, hits give low values 0.956 | locus YDR335W, strain msn5, hits give low values 0.992 | locus YDR388W, hits give low values 0.99 | locus YDR392W, strain spt3, hits give low values 0.997 | locus YDR502C, strain sam2, hits give low values 0.984 | locus YEL003W, strain gim4, hits give low values 0.969 | locus YEL037C, strain rad23, hits give low values 0.981 | locus YEL061C, strain CIN8 (second series), hits give low values 0.989 | locus YEL061C, strain CIN8, hits give low values 0.994 | locus YER002W, strain NOP16, hits give low values 1.01 | locus YER015W, strain faa2, hits give low values 0.992 | locus YER016W, strain bim1, hits give low values 0.935 | locus YER110C, hits give low values 0.985 | locus YER111C, strain swi4, hits give low values 0.977 | locus YER155C, strain BEM2 (second series), hits give low values 1 | locus YER155C, strain BEM2, hits give low values 0.959 | locus YER167W, strain BCK2, hits give low values 0.992 | locus YFR010W, strain ubp6, hits give low values 0.986 | locus YGL078C, strain dbp3, hits give low values 0.987 | locus YGL086W, strain mad1, hits give low values 1 | locus YGL167C, strain pmr1, hits give low values 0.988 | locus YGL173C, strain kem1, hits give low values 0.975 | locus YGL227W, strain vid30, hits give low values 0.985 | locus YGL240W, strain doc1, hits give low values 0.995 | locus YGL248W, strain PDE1, hits give low values 0.974 | locus YGL253W, strain hxk2, hits give low values 0.991 | locus YGR078C, strain PAC10, hits give low values 0.992 and 1.01 | locus YGR135W, strain pre9, hits give low values 0.977 | locus YGR229C, strain SMI1, hits give low values 0.987 | locus YGR252W, strain gcn5, hits give low values 1.04 | locus YHR013C, strain ard1, hits give low values 0.956 | locus YHR027C, strain rpn1, hits give low values 0.952 | locus YHR030C, strain SLT2, hits give low values 0.992 and 0.989 | locus YHR079C, strain IRE1 (second series), hits give low values 0.99 | locus YHR079C, strain IRE1, hits give low values 0.99 | locus YHR094C, strain hxt1, hits give low values 0.994 | locus YHR129C, strain ARP1, hits give low values 0.986 | locus YHR142W, strain chs7, hits give low values 0.995 | locus YHR200W, strain rpn10, hits give low values 0.984 | locus YIL066C, strain RNR3, hits give low values 0.989 | locus YIL073C, strain SPO22, hits give low values 1.04 | locus YIL125W, strain kgd1, hits give low values 0.998 | locus YIR030C, strain dcg1, hits give low values 0.985 | locus YJL092W, strain hpr5, hits give low values 0.967 | locus YJL095W, strain BCK1 (second series), hits give low values 0.972 | locus YJL095W, strain BCK1, hits give low values 0.966 and 0.986 | locus YJL115W, strain asf1, hits give low values 0.941 | locus YJL129C, strain trk1, hits give low values 0.952 | locus YJL134W, strain LCB3, hits give low values 0.989 | locus YJL154C, strain vps35, hits give low values 0.955 | locus YJL164C, strain tpk1, hits give low values 0.991 | locus YJL166W, strain qcr8, hits give low values 0.973 | locus YJL168C, strain set2, hits give low values 0.993 | locus YJL187C, strain SWE1 (second series), hits give low values 0.978 | locus YJR043C, strain POL32, hits give low values 0.983 | locus YJR066W, strain TOR1, hits give low values 0.967 | locus YJR075W, strain HOC1, hits give low values 0.975 and 1.03
